This is a sample that favours compounds with a hit; in the whole collection about 4% have one here.
TROY NFkB inh = inhibitors of TROY-driven NF-kB signaling, primary screen, Q293 LMP1-TROYcd cells, NF-kB luciferase, uHTS; inhibition, % at 10 µM; Q293 LMP1-TROYcd NF-kB luciferase reporter, 4 h; actives 0.98% (n = 360,000);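 active = compounds whose plate-normalised and pattern-corrected inhibition of the luciferase reporter signal at the single screening dose is 50% or more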
Peg3 promoter = Peg3 promoter-driven luciferase inhibitors, primary screen, cell-based, HeLa, luciferase luminescence; inhibition, % at 20 µM; HeLa PEG-Prom luciferase reporter, overnight; actives 1.7% (n = 360,000);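 active = inhibition of at least 50% at 20 µM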
TWEAK Fn14 block = inhibitors of TWEAK-Fn14 signaling, primary screen, luciferase reporter cells, uHTS; TWEAK-stimulated Fn14 reporter cells, luciferase luminescence, 8 h; inhibition, % at 10 µM; actives 2% (n = 360,000); in the data active = inhibition above about 50%
LMP1 NFkB inh = EBV LMP1-driven NF-kappaB luciferase reporter inhibitors, primary screen, cell-based, luminescence, single point | inhibition, % at 12.5 µM | actives 0.69% (n = 350,000) | LMP1-induced NF-kappaB luciferase reporter cells; in the data active = inhibition above about 41%; inconclusive = no clear call, values can overlap the other calls
HIF-2a block = HIF-2a reporter inhibitors, primary screen, luminescence, 786-0 RCC cells; 786-0 RCC cells HIF-2a reporter, luciferase luminescence, overnight; inhibition, % at 18.8 µM; actives 0.72% (n = 360,000);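 active = inhibition of the luminescence signal of 40% or more relative to plate controls, in a single-dose primary screen at 18.75 µM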
MITF TRPM1 inh = inhibitors of MITF-dependent TRPM1 promoter reporter, primary screen, cell-based, SK-MEL-5, single point, luciferase; AID 488899, 2010; SK-MEL-5 TRPM1 promoter luciferase, 24 h; inhibition, % at 12.5 µM; actives 0.83% (n = 330,000);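 active = mean inhibition across replicates of 60% or more, whatever share of single replicates reaches that level; inconclusive = some that reach 60%, reason not given; inactive = mean inhibition across replicates below 60%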
Large screens that a line does not name were inactive.

CCc1c(C)nc2c(-c3ccccc3)c(-c3ccccc3)[nH]n2c1=O	Peg3 promoter 52.5
CC1CCC(NC(=O)CNC(=O)Cc2cccc3ccccc23)CC1 (stereo not given)	none
Cc1c(C(=O)Nc2ccc(S(=O)(=O)N(C)C3CCN(C)CC3)cc2)oc2ccccc12	Peg3 promoter 89
CC(=O)[C@@]1(O)CC[C@H]2[C@@H]3CCC4=CC(=O)CC[C@]4(C)[C@H]3[C@@H](O)C[C@@]21C	LMP1 NFkB inh 56
Cc1ccc2c(c1)S/C(=C/c1ccc[n+](C)c1)N2CCO	none
O=C(O)c1cc(=S)nc[nH]1	none
CC(=O)N1CCCc2cc(S(=O)(=O)N3CCCC(C(=O)N4CCN(c5cc(C)ccc5C)CC4)C3)ccc21 (stereo not given)	TWEAK Fn14 block 54.0
CCOc1ccc(C=NNC(=O)c2ccc(-n3cnnn3)cc2)cc1	TWEAK Fn14 block 56
Cn1c(=O)c2c(SCC(=O)N3CCCc4ccccc43)nc(CC(C)(C)C)nc2n(C)c1=O	HIF-2a block 53
CCOC(=O)c1cnc2ccc(C)cc2c1Nc1ccc(N2CCOCC2)cc1	Peg3 promoter 79, TWEAK Fn14 block 56
COc1cc2c3nnc(-c4ccc(F)cc4)c-3cn(Cc3ccccc3F)c2cc1OC	Peg3 promoter 110, MITF TRPM1 inh 92
CS(=O)(=O)CCC(C(=O)Nc1ccc2c(c1)OCO2)N1Cc2ccccc2C1=O (stereo not given)	LMP1 NFkB inh 60
Cn1nc(C(=O)Nc2nc(-c3ccccn3)cs2)c2ccccc2c1=O	none
COc1cccc(-c2ccc3ncnc(NCc4cccs4)c3c2)c1	TWEAK Fn14 block 68.8
CC1(C)OC(=O)C2=C(C[C@@H](CCc3ccccc3)O[C@H]2C2CCCC2)O1	none (no result: Peg3 promoter, LMP1 NFkB inh, MITF TRPM1 inh)
Cc1c(C(=O)Nc2ccc(F)cc2)oc2ccc(S(=O)(=O)N3CCCC3)cc12	none
COc1ccc(CN(CC(O)COCc2ccccc2)S(=O)(=O)c2ccccc2Br)cc1OC (stereo not given)	none
O=C(N[C@@H](Cc1ccccc1)C(=O)CCl)OCc1ccccc1	Peg3 promoter 70.0, LMP1 NFkB inh 56.4, MITF TRPM1 inh 95.8
CCNC(=O)C1(C)CCCN(C(=O)c2sccc2C)C1 (stereo not given)	none (no result: LMP1 NFkB inh, MITF TRPM1 inh)
CCn1c(/C=C/c2c(C)n(CC)c3ccccc23)nc2ccccc2c1=O	none
COc1ccc(NC(=O)Cc2ccccc2)cn1	none
CCOC(=O)c1ccc(-c2ccc(/C=N/NC(=O)CN(c3ccccc3Cl)S(C)(=O)=O)o2)cc1	TWEAK Fn14 block 71
Cc1ccc(-c2cn3cccnc3n2)cc1NC(=O)c1c(-c2ccccc2Cl)noc1C	none
O=C(NCc1ccc2c(c1)OCO2)c1cccc(F)c1	TWEAK Fn14 block 82 (no result: TROY NFkB inh)
COC(=O)c1ccc(CSc2nc3c(c(=O)n2-c2ccc(C)cc2)SCC3)o1	LMP1 NFkB inh 70.4
Cc1ccnc(NC(=O)COc2ccccc2[N+](=O)[O-])c1	TWEAK Fn14 block 51
O=[N+]([O-])c1c(NCCCO)cc(SCc2ccco2)c2nonc12	none
N/C(=N\OC(=O)c1cccc(Br)c1)c1ccccn1	TROY NFkB inh 66, TWEAK Fn14 block 86, LMP1 NFkB inh 45
Cc1cccc(C(=O)n2c(=S)nc3ccccn32)c1	TWEAK Fn14 block 76.8
O=[N+]([O-])c1cc(-c2csc(NCCc3nc4cc(Cl)c(Cl)cc4n3CCCO)n2)ccc1Cl	Peg3 promoter 91.8
Cc1ccccc1CSCC1Nc2ccc(C(=O)NCCc3ccccc3)cc2NC1=O (stereo not given)	none (no result: MITF TRPM1 inh)

Assay outcomes: PubChem, several laboratories
